Experimental data reported in PubChem BioAssay AID1159580 (chemical genetic matrix, 2015).
In all, about 5,500 compounds went through this assay and about 2,000 (36%) were called active. About 18% were inconclusive and are not listed. No stated cut-off is given here; in the data, active means normalized growth mostly below about 0.91 (no sharp cut-off); inconclusive means no clear call, values can overlap the other calls; inactive means mostly above about 0.92. The list shows a part of the results.

Test: chemical genetic growth profiling, strain panel (AID 1159580);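 further: tested at 20 µM; growth read once vehicle control cultures reached saturation at 30 °C; 1 = growth at the plate median or of vehicle wells; lower values mean less growth of the strain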
Settings: S. cerevisiae deletion strains, growth OD
[1] = locus YAL040C, strain CLN3, active compounds read low
[2] = locus YCL061C, strain MRC1 (second series), active compounds read low
[3] = locus YER002W, strain NOP16, active compounds read low
[4] = locus YMR263W, strain SAP30, active compounds read low
[5] = locus YNL153C, strain GIM3, active compounds read low
[6] = locus YNL175C, strain NOP13, active compounds read low
[7] = locus YNL197C, strain WHI3, active compounds read low
[8] = locus YNL224C, strain SQS1, active compounds read low
[9] = locus YNL322C, strain KRE1, active compounds read low
[10] = locus YOR083W, strain WHI5 (second series), active compounds read low
[11] = locus YPL055C, strain LGE1, active compounds read low
[12] = locus YPL241C, strain CIN2, active compounds read low
[13] = locus YAR019C, strain CDC15, active compounds read low
[14] = locus YBL105C, strain PKC1, active compounds read low
[15] = locus YBR135W, strain CKS1, active compounds read low
[16] = locus YBR136W, strain MEC1, active compounds read low
[17] = locus YBR160W, strain CDC28, active compounds read low
[18] = locus YDL017W, strain CDC7, active compounds read low
[19] = locus YDL028C, strain MPS1, active compounds read low
[20] = locus YDL101C, strain DUN1, active compounds read low
[21] = locus YDL108W, strain KIN28, active compounds read low
[22] = locus YDL132W, strain cdc53, active compounds read low
[23] = locus YDL214C, strain PRR2, active compounds read low
[24] = locus YDR052C, strain DBF4, active compounds read low
[25] = locus YDR054C, strain cdc34, active compounds read low
[26] = locus YDR226W, strain ADK1, active compounds read low
[27] = locus YDR477W, strain SNF1, active compounds read low
[28] = locus YER123W, strain YCK3, active compounds read low
[29] = locus YER133W, strain GLC7, active compounds read low
[30] = locus YFL009W, strain cdc4, active compounds read low
[31] = locus YFL029C, strain CAK1, active compounds read low
[32] = locus YFR003C, strain YPI1, active compounds read low
[33] = locus YFR019W, strain FAB1, active compounds read low
[34] = locus YFR028C, strain CDC14, active compounds read low
[35] = locus YGR040W, strain KSS1, active compounds read low
[36] = locus YGR052W, strain FMP48, active compounds read low
[37] = locus YGR092W, strain DBF2, active compounds read low
[38] = locus YHR030C, strain SLT2, active compounds read low
[39] = locus YHR079C, strain IRE1, active compounds read low
[40] = locus YHR082C, strain KSP1, active compounds read low
[41] = locus YHR205W, strain SCH9, active compounds read low
[42] = locus YIL147C, strain SLN1, active compounds read low
[43] = locus YJL095W, strain BCK1, active compounds read low
[44] = locus YJL128C, strain PBS2, active compounds read low
[45] = locus YJL157C, strain FAR1, active compounds read low
[46] = locus YJR016C, strain ILV3, active compounds read low
[47] = locus YJR066W, strain TOR1 (second series), active compounds read low
[48] = locus YJR066W, strain TOR1, active compounds read low
[49] = locus YKL048C, strain ELM1, active compounds read low
[50] = locus YKL067W, strain YNK1, active compounds read low
[51] = locus YKL101W, strain HSL1, active compounds read low
[52] = locus YKL193C, strain SDS22, active compounds read low
[53] = locus YKL203C, strain TOR2, active compounds read low
[54] = locus YLR113W, strain HOG1, active compounds read low
[55] = locus YLR133W, strain CKI1, active compounds read low
[56] = locus YLR403W, strain SFP1, active compounds read low
[57] = locus YML070W, strain DAK1, active compounds read low
[58] = locus YMR001C, strain CDC5, active compounds read low
[59] = locus YMR205C, strain PFK2 (second series), active compounds read low
[60] = locus YMR277W, strain FCP1, active compounds read low
[61] = locus YNL006W, strain LST8, active compounds read low
[62] = locus YNL020C, strain ARK1, active compounds read low
[63] = locus YNL161W, strain CBK1, active compounds read low
[64] = locus YNL183C, strain NPR1, active compounds read low
[65] = locus YNL207W, strain RIO2, active compounds read low
[66] = locus YNL222W, strain SSU72, active compounds read low
[67] = locus YNL307C, strain MCK1 (second series), active compounds read low
[68] = locus YOL078W, strain AVO1, active compounds read low
[69] = locus YOL136C, strain PFK27, active compounds read low
[70] = locus YOR061W, strain CKA2, active compounds read low
[71] = locus YOR119C, strain RIO1, active compounds read low
[72] = locus YOR231W, strain MKK1, active compounds read low
[73] = locus YOR329C, strain SCD5, active compounds read low
[74] = locus YPL031C, strain PHO85, active compounds read low
[75] = locus YPL153C, strain RAD53, active compounds read low
[76] = locus YPL204W, strain HRR25, active compounds read low
[77] = locus YPL209C, strain IPL1, active compounds read low
[78] = locus YPL256C, strain CLN2, active compounds read low
[79] = locus YPR025C, strain CCL1, active compounds read low
[80] = locus YPR106W, strain ISR1, active compounds read low
[81] = locus YPR111W, strain DBF20, active compounds read low
[82] = strain NNK1, active compounds read low
[83] = strain TSCII, active compounds read low
[84] = locus YAL013W, strain DEP1, active compounds read low
[85] = locus YDR363W, strain ESC2, active compounds read low
[86] = locus YGR078C, strain PAC10, active compounds read low
[87] = locus YMR307W, strain GAS1, active compounds read low

Measured: normalized growth

C#CC(N)CCC(=O)O (stereo not given)
inactive: [1] 1.02 | [2] 1.01 | [3] 1.01 | locus YGR229C, strain SMI1, active compounds read low 1.01 | [4] 1.01 | [5] 1 | [6] 1.02 | [7] 1.02 | [8] 1 | [9] 1.01 | [10] 0.988 | [11] 0.989 | [12] 1.01

S=C(Nc1cc(Cl)c(Cl)cc1Cl)Nc1ccccc1Br
active: [38] 0.67 | [54] 0.828 | [78] 0.809
inactive: [13] 0.958 | [14] 0.969 | [15] 0.964 | [16] 0.953 | [17] 0.961 | [18] 0.963 | [19] 0.953 | [20] 0.977 | [21] 0.958 | [22] 0.96 | [23] 0.884 | [24] 0.97 | [25] 0.969 | [26] 0.947 | [27] 0.875 | [28] 0.833 | [29] 0.87 | [30] 0.963 | [31] 0.949 | [32] 0.969 | [33] 0.899 | [34] 0.943 | [35] 0.861 | [36] 0.848 | [37] 0.77 | [39] 0.82 | [40] 0.822 | [41] 0.812 | [42] 0.939 | [43] 0.796 | [44] 0.927 | [45] 0.898 | [46] 0.961 | [47] 0.848 | [48] 0.786 | [49] 0.911 | [50] 0.892 | [51] 0.842 | [52] 0.96 | [53] 0.913 | [55] 0.861 | [56] 0.754 | [57] 0.86 | [58] 0.957 | [59] 0.873 | [60] 0.959 | [61] 0.984 | [62] 0.844 | [63] 0.977 | [64] 0.791 | [65] 0.962 | [66] 0.97 | [67] 0.839 | [68] 0.962 | [69] 0.854 | [70] 0.749 | [71] 0.869 | [72] 0.846 | [73] 0.975 | [74] 0.873 | [75] 0.837 | [76] 0.848 | [77] 0.966 | [79] 0.966 | [80] 0.942 | [81] 0.935 | [82] 0.961 | [83] 0.953

S=C(NNc1ccccc1)Nc1cc(Cl)ccc1Cl
inactive: [13] 0.963 | [14] 0.958 | [15] 0.96 | [16] 0.962 | [17] 0.963 | [18] 0.962 | [19] 0.97 | [20] 0.963 | [21] 0.974 | [22] 0.959 | [23] 0.953 | [24] 0.966 | [25] 0.939 | [26] 0.985 | [27] 0.945 | [28] 0.921 | [29] 0.958 | [30] 0.974 | [31] 0.95 | [32] 0.961 | [33] 1 | [34] 0.965 | [35] 0.94 | [36] 1.02 | [37] 0.726 | [38] 0.853 | [39] 0.909 | [40] 0.935 | [41] 0.938 | [42] 0.965 | [43] 0.918 | [44] 0.967 | [45] 0.947 | [46] 0.961 | [47] 0.934 | [48] 0.894 | [49] 0.951 | [50] 0.976 | [51] 0.957 | [52] 0.955 | [53] 1 | [54] 0.874 | [55] 0.955 | [56] 0.936 | [57] 0.948 | [58] 0.959 | [59] 0.98 | [60] 0.957 | [61] 0.971 | [62] 0.964 | [63] 0.956 | [64] 0.957 | [65] 0.946 | [66] 0.957 | [67] 0.914 | [68] 0.958 | [69] 0.953 | [70] 0.909 | [71] 0.958 | [72] 0.928 | [73] 0.952 | [74] 0.925 | [75] 0.922 | [76] 0.938 | [77] 0.964 | [78] 0.893 | [79] 0.96 | [80] 0.964 | [81] 0.973 | [82] 0.964 | [83] 0.957

NC(CCCP(=O)(O)O)C(=O)O (stereo not given)
inactive: [84] 0.993 | [1] 1.01 | [2] 1 | [85] 1.09 | [3] 0.993 | [86] 1.02 | [4] 1 | [87] 0.982 | [6] 1.01 | [7] 1 | [8] 1.02 | [9] 1 | [10] 1.01 | [11] 0.977 | [12] 0.993

O=C1NC(c2cccc([N+](=O)[O-])c2)=CCN1c1ccccc1O
inactive: [84] 0.998 | [1] 0.994 | [2] 1.01 | [85] 1.01 | [3] 1 | [86] 1.02 | locus YJR075W, strain HOC1, active compounds read low 1.01 | [4] 1 | [87] 1 | [5] 1.05 | [6] 1 | [7] 1.01 | [8] 0.995 | [9] 0.998 | [10] 1.01
